Assay outcomes (PubChem)
MPTP inh: permeability transition pore inhibition; isolated mouse mitochondria, Ca2+ swelling absorbance, 30 min; inhibition, % at 10 µM; 1.4% of 360,000 active; AID 602449;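 active = inhibition of 50% or more, scaled per plate between neutral and stimulator controls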;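 also: 0% = DMSO wells given calcium and 100% = 1 mM EGTA wells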
DSG3 Ab inh: inhibitors of pemphigus antibody binding to human desmoglein-3. P32926. DSG3-coupled beads, scFv-anti-DSG3-GFP binding, flow cytometry; stronger effect = lower value. binding (percent of control), % at 10 µM. 0.48% of 310,000 active. AID 588358;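 active = binding more than 3 SD below its plate's average and above zero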;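 also: hits lower antibody fragment binding to DSG3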
ADAM17 inh: inhibits human ADAM17. 0.83% of 370,000 active. recombinant ADAM17, EDANS/DABCYL FRET peptide cleavage. inhibition, % at 6.95 µM. P78536;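 active = inhibition above the mean of compounds lying between control limits plus 3 SD, set per campaign, cut at about 8.5% in these data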;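 also: 0% = DMSO-only wells as the low control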
ADAM10 inh: ADAM10 inhibition, QFRET primary screen | 0.62% of 370,000 active | AID 720582 | O14672 | recombinant ADAM10, EDANS/DABCYL FRET peptide cleavage, 3 h | inhibition, % at 7 µM;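 active = inhibition above a per-campaign cutoff equal to the mean of compounds falling between control-based bounds plus 3 SD, cut at about 20% in these data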;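 also: 0% = DMSO wells while the 100% control is not disclosed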
Target sequence (O14672 214-748 limits assumed): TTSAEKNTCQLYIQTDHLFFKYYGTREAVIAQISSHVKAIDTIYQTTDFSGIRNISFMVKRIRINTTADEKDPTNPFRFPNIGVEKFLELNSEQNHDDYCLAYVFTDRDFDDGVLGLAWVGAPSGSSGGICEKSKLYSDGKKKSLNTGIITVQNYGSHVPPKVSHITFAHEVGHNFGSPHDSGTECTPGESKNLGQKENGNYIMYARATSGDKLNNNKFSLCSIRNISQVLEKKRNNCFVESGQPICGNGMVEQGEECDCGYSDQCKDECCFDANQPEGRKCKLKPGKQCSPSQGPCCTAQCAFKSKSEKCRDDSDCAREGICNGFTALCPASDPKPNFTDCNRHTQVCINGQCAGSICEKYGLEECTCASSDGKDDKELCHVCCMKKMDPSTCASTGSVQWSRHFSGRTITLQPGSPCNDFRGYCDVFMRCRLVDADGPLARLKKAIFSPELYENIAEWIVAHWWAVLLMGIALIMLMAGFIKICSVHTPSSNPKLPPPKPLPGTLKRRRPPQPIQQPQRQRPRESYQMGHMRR
rCAG binder: molecules binding r(CAG) RNA repeats; AID 651821; 1.3% of 370,000 active; inhibition, % at 3 µM; r(CAG) RNA repeat, TO-PRO-1 dye displacement fluorescence;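 active = inhibition above the plate cutoff, the mean of all test compounds on that plate plus 3 SD, cut at about 35% in these data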;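 also: 0% = DMSO alone and 100% = 100 µM mitoxantrone as full dye displacement; higher means more dye released from RNA so lower well fluorescence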
KLK7 zymogen act: proKLK7 (human) activation, primary screen; 0.9% of 370,000 active; activation, % at 7 µM; purified proKLK7, EDANS-DABCYL substrate fluorescence; 100% is mature enzyme control, 0% vehicle; AID 652039;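 active = activation above the mean of all tested compounds plus 3 SD, computed per campaign excluding outliers beyond control limits, cut at about 13% in these data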
Rh123 counter: membrane potential counter-screen of mitochondrial pore inhibitors. shares compounds with MPTP inh. isolated mitochondria, Rhodamine 123 fluorescence. inhibition, % at 10 µM. 78% of 5,000 active. AID 624504; in the data active = inhibition above about 22%;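 also: 0% = DMSO vehicle and 100% = positive control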
MPTP abs DR: MPTP inhibition, dose response swelling confirmation | AID 651561 | 58% of 780 active | IC50, µM | shares compounds with MPTP inh | isolated mitochondria swelling, absorbance; in the data active = IC50 below about 20 µM
MPTP cs DR: MPTP inhibitor counter-screen activity, dose response | shares compounds with MPTP inh | isolated mitochondria counterscreen, fluorescence read-out | IC50, µM | 49% of 780 active | AID 651564; in the data active = IC50 below about 80 µM
Numbers without * were called inactive; i = inactive; · = no result shown. Only some compounds are listed: those with a hit (about 4.7% of all), similar ones and a draw of the others.

SMILES | MPTP inh | DSG3 Ab inh | ADAM17 inh | ADAM10 inh | rCAG binder | KLK7 zymogen act | Rh123 counter | others
CC(C)(C)NC(=O)CN1C(=O)[C@@H](Cc2c[nH]c3ccccc23)N=C(c2ccccc2)c2ccccc21 | · | · | 4 | 7 | 5 | 0 | ·
CC1CN1P(=S)(c1ccccc1)N1CC1C (configuration not stated) | 0 | 105 | -2 | -13 | 1 | 1 | ·
O=C(c1cc(C(=O)NCc2ccccc2)c(=O)n(Cc2ccccc2)c1)c1cc(Cl)ccc1O | 82* | 38 | -1 | 1 | 18 | 0 | 75*
N#CC1c2ccccc2-n2nncc2CN1C(=O)c1ccccc1F (configuration not stated) | 0 | · | -2 | 1 | 1 | 0 | ·
CN1CCC(N(C)c2nc(-c3ccc([N+](=O)[O-])cc3)nc3ccccc23)CC1 | 102* | 103 | 0 | 1 | 8 | 0 | -16
CCOc1cc(C2NCc3ccccc3-n3cccc32)ccc1O (configuration not stated) | 88* | 96 | 1 | 9 | 0 | 0 | -8 | MPTP abs DR=7.1*;MPTP cs DR=>80
c1ccc2c(N3CCNCC3)cccc2c1 | 70* | 111 | -8 | -12 | 5 | -1 | -5 | MPTP abs DR=19*;MPTP cs DR=>80
Fc1ccc(C(OCCN2CCN(CCCc3ccccc3)CC2)c2ccc(F)cc2)cc1 | 97* | 102 | 0 | 0 | 0 | 0 | 3
c1ccc(CCCN2CCN(CCOC(c3ccccc3)c3ccccc3)CC2)cc1 | 80* | 116 | -5 | -4 | -2 | 0 | -2
CCOC(=O)C1=C(C(=O)OCC)C2(c3ccccc3)c3ccccc3C1(C)N2C (configuration not stated) | · | · | 0 | -4 | 5 | 1 | ·
Oc1cc(Cl)c(Cl)c(Cl)c1Cl | 79* | 98 | 4 | -3 | 1 | 0 | 99*
C=CCNC(=S)N1Cc2cc(Br)ccc2-n2nncc2C1 | 0 | · | 4 | 1 | 1 | 0 | ·
CC1(C)CC(=O)CC(C)(C)N1O | -1 | 104 | 5 | 3 | -2 | -1 | ·
CCOc1cccc(=NC2CCCCC2)c2c(C)n(C)c(C)c12 | 62* | 100 | -24 | -81 | -1 | 0 | 71*
CN(C)c1ccc(-[n+]2c(-c3ccccc3)cc(-c3ccccc3)cc2-c2ccccc2)cc1 | 2 | · | -2 | -6 | 15 | 1 | ·
CC(C)CCNC(=O)c1cc(C(=O)c2cc(Br)ccc2O)cn(CCC(C)C)c1=O | 93* | 106 | -5 | 0 | 3 | 0 | 7 | MPTP abs DR=>100;MPTP cs DR=<2.5*
CC(C)(C)c1cc(C=C(C#N)C#N)cc(C(C)(C)C)c1O | 108* | 112 | -3 | -14 | 8 | 1 | 89*
CC(=O)OC1CCC2(C)C(CCC3C2CC(=O)C2(C)C3CC(N3CC3)C2C(C)=O)C1 (configuration not stated) | 0 | · | -3 | -12 | 1 | 0 | ·
CCCCCSc1cc(OC)c(CCN(C)C)cc1OC | 84* | 104 | -5 | -2 | -3 | -1 | -8 | MPTP abs DR=6.3*;MPTP cs DR=>80
O=C1NCN(c2ccccc2)C12CCN(C(c1ccccc1OC(F)(F)F)c1nnnn1Cc1ccccc1)CC2 (configuration not stated) | 4 | · | -2 | -17 | 3 | 0 | ·
CC(=O)c1cn(CCCOc2ccccc2)c2ccccc12 | 82* | 85 | 5 | 12 | -2 | 0 | 56*
N#CCC[C@@H]1CC[C@]2(CCCN(Cc3ccncc3)C2)O1 | · | · | -4 | -5 | 1 | 0 | ·
CCCCN1C(=O)/C(=C\c2ccco2)C(=O)N(CCc2ccccc2)C1=O | 68* | 101 | 3 | 18 | 27 | 0 | -6
CCOC(=O)CC[C@@H]1CC[C@]2(CCCN(Cc3ccncc3)C2)O1 | · | · | -5 | -6 | 0 | 0 | ·
O=C(NCc1ccccc1)c1cccn(Cc2ccccc2)c1=O | 1 | 93 | -34 | -105 | 1 | 1 | ·
SMILES | MPTP inh | DSG3 Ab inh | ADAM17 inh | ADAM10 inh | rCAG binder | KLK7 zymogen act | Rh123 counter | others
CCN1C(=O)C(=Cc2ccc(C)s2)C(=O)N(CC)C1=S | 73* | · | 2 | 3 | 24 | 0 | -6
O=C(Nc1ccc(Cl)cc1)OC1CN2CCC1CC2 (configuration not stated) | 78* | 112 | 1 | 11 | 1 | 1 | 93*
Oc1cc(Cl)c(Cl)cc1Cl | · | · | 0 | 8 | 6 | 0 | ·
CCC(=O)c1cn(Cc2ccccc2)c2ccccc12 | -1 | 98 | -2 | -7 | -5 | 1 | ·
CCOC(=O)CC[C@@H]1CC[C@]2(CCCN(Cc3ccccn3)C2)O1 | · | · | -3 | -4 | 0 | -1 | ·
CC[C@]12CCN(CC3(O)CC3)[C@H](Cc3ccc(O)cc31)C2(C)C | · | · | -3 | -7 | 3 | 0 | ·
Cc1ccc(-c2cc(-c3ccc(C)cc3)[n+](-c3ccccc3)c(-c3ccc(C)cc3)c2)cc1 | 95* | 108 | · | · | · | · | 101*
CCCCCc1nc2ccccc2c(=O)n1-c1ccccc1[N+](=O)[O-] | 2 | 98 | 6 | 6 | -2 | 0 | ·
Clc1ccc(CCC(Cn2ccnc2)Sc2c(Cl)cccc2Cl)cc1 (configuration not stated) | 2 | 117 | 2 | 8 | 3 | 0 | ·
CSc1ccc(CN2CCN(c3ccccc3C)CC2)cc1 | 0 | 93 | 1 | 4 | -8 | 0 | ·
CCOc1ccccc1N=C1SCCCN1C | -1 | 100 | 2 | 0 | -2 | 1 | ·
CCCCCc1nc2c(c(=O)c3ccccc3n2C)c(=O)n1C1CCCCCC1 | 87* | 114 | 1 | -5 | 10 | 0 | -5
CCCCn1c(NS(=O)(=O)c2ccccc2)c(C(=O)OCC)c2nc3ccccc3nc21 | 59* | 107 | -412 | i | 33 | 8 | 50*
Ic1ccccc1CN[C@@H]1C2CCN(CC2)[C@@H]1C(c1ccccc1)c1ccccc1 | 87* | 124 | -2 | 8 | 7 | 0 | 1
O=C1NC(=O)C(=Cc2ccc(-c3cc(Cl)ccc3[N+](=O)[O-])o2)C(=O)N1 | 31 | 112 | -5 | -14 | 3 | 0 | ·
CC(C(=O)Nc1ccc(Br)cc1C(=O)c1ccccc1)N1CCCCC1 (configuration not stated) | -1 | 100 | -4 | -3 | 1 | 0 | ·
